Results filed as inconclusive are left out. Where a call stands in place of a potency, no number is given. The source made the active and inactive calls. The call rests on the fitted dose curve; in most records, active means well fitted activation curve with a large enough effect; inconclusive means small, poorly fitted or top-dose-only effect; inactive means flat fitted curve, though single readings scatter.
Potency means the concentration at half of the fitted maximal effect.

This test in a line: HEK293 18hr Apoptosis Induction qHTS against the NCATS CANVASS Library (AID 1347357). Particulars: HEK293 caspase-3/7 Caspase-Glo luminescence; series mostly up to 46.1 µM. The source says: Natural products and their derivatives continue to be wellsprings of nascent therapeutic potential. However, many laboratories have limited resources for biological evaluation, leaving their previously isolated or synthesized compounds largely or completely untested. To address this issue, the Canvass library of natural products was assembled (https://tripod.nih.gov/canvass), in collaboration with academic and industry researchers, for quantitative high-throughput screening (qHTS) across a diverse set of cell-based and biochemical assays. The pure (>85% purity by liquid chromatography/mass spectrometry [LC/MS]) Canvass library of 346 natural products were submitted by 45 academic laboratories and companies around the world. We collected pure natural products to circumvent deconvolution and structure elucidation due to time and resource limitations. The library was formatted into 1536-well plates and evaluated in 50 qHTS (in an 11-pnt concentration series) bioassays with broad scope of disease-relevant mechanisms. The resulting data set from 50 different assays was then systematically analyzed to identify overall trends and specific natural products with interesting biological activities. Reported herein are the results of each individual qHTS and their corresponding assay protocol. The Caspase-Glo (R) (Promega) is a homogeneous, luminescent assay that measures caspase activity. The detection substrate contains tetrapeptide sequence DEVD in an "add-mix-measure" format. The reagent generates a luminescent signal produced by a thermostable luciferase. The luminescence is proportional to the amount of caspase activity in the assay reaction. National Center for Advancing Translational Sciences (NCATS), Rockville, MD National Institute of Health (NIH), Bethesda, Maryland
Cancer Cell Apoptosis Assay 1. In a 1536 well, white solid bottom tissue culture plates (Corning 7494), HEK293 cancer cells in DMEM + 10% FBS + 1% P/S media were dispensed in each well at a final concentration of 500 cells / well (5uL volume) using the Multidrop Combi (Thermo Fisher Scientific) dispenser. 2. Compounds were pin transferred (~23nL volume) via Wako Pin-tool (Wako Automation, Richmond VA) equipped with a 1536 pin head. The assay plates were treated with compounds in a concentration series with a final concentration range of 0.17nM to 103uM. 3. Doxorubicin was used as a control in a 16pnt titration (1mM; 1:2 dilution; 16-points; n = 2; column 3, rows 1 - 32) and was pin transferred via Wako Pin-tool equipped with a 1536 pin head. The final concentration range of doxorubicin is 0.1nM - 4uM. 4. The assay plates were incubated for 18 hours at 37 degrees C/5% CO2/95% Rh. 5. 3uL Caspase-Glo 3/7 (R) (Promega) detection reagent was then added to the assay plates (columns 2 - 48, rows 1 - 32) and incubated at room temperature, covered from light, for 15 min. 6. Luminescence signal was acquired via the ViewLux plate reader (PerkinElmer) using a clear filter, 20 second exposure and 2x binning settings.
`CO[C@H](c1ccccc1)[C@H]1NC(=O)C(C)NC(=O)C(C[C@@H](C)CO)N(C)C(=O)[C@@H](C(O)c2cn(C(C)(C)C3CO3)c3ccccc23)NC(=O)C(C(C)C=C(C)C)NC(=O)C(CC(C)C)N(C)C(=O)C(C(C)C)NC1=O` (stereo not given in full): the Potency result was “inactive”. The result for `CCN1C[C@]2(C)CC[C@@H](O)[C@]34C1[C@H](C[C@H]23)C12CCC(CC14)[C@](O)(CO)[C@H]2O` (stereo not given in full) reads “inactive”. The result for `COC(=O)C1=C2Nc3ccccc3[C@@]23CCN2CC(C(C)=O)C1C[C@H]23` (stereo not given in full) reads “inactive”.

In the case of `C[C@]12CC(O)C3[C@@H](CCC4C[C@@H](O)CC[C@@]43CO)[C@@]1(O)CCC2C1=CC(=O)OC1` (stereo not given in full), the Potency result is “inactive”. The result for `COc1ccc(C23Oc4cc(OC)cc(OC)c4[C@](O)([C@H](c4ccccc4)C2C(=O)NCCCCNC(=O)c2ccccc2)[C@@H]3O)cc1` (stereo not given in full) reads “inactive”; that for `CCCCC[C@@H]1OC(=O)[C@@H](C)N(C)C(=O)[C@H](CCCCC)OC(=O)C(C)N(C)C(=O)[C@H](CCCCC)OC(=O)[C@@H](C)N(C)C(=O)[C@H](CCCCC)OC(=O)C(C)N(C)C1=O` (stereo not given in full), “inactive”.

On to `CNCCc1ccc(O)cc1`, for which the Potency result was “inactive”. On to `CO[C@@H](/C=C/CC/C=C/C(=O)O)[C@@H](O)[C@H](C)[C@@H](O)/C(C)=C/[C@H](C)C(=O)CCCC1CC(=O)NC(=O)C1`, for which the Potency result is “inactive”.

Turning to `C[C@@H]1CC[C@@H](c2ccoc2)N2C[C@@]3(CC[C@@H]12)CS[C@@]1(CC[C@H]2[C@H](C)CC[C@@H](c4ccoc4)N2[C@@H]1O)C3`, the Potency was 8.33 µM (active).

With `CNCCc1c[nH]c2ccccc12`, the Potency entry was “inactive”. The result for `CC1=CC2CC[C@@H]3[C@@H](C)C[C@H](C)[C@@H](C1)N23` (stereo not given in full) reads “inactive”; that for `COc1ccc2c3c([nH]c2c1)C(C)=NCC3`, “inactive”. Turning to `CCCC[C@@H]1CC[C@H]2CCCC(CCC)N12` (stereo not given in full), the Potency result is “inactive”.

In the case of `NCCc1ccccc1`, the Potency entry is “inactive”. On to `COc1ccc2c(c1)[nH]c1c(C)nccc12`, for which the Potency result was “inactive”. The result for `C/C=C1/CN2CC[C@]34C(=Nc5ccccc53)[C@@H]2C[C@@H]1[C@H]4C(=O)OC` reads “inactive”; that for `CCC[C@H]1CC[C@H]2[C@H](C)CCC[C@H]2N1`, “inactive”.

As for `CC1=CC(=O)C2=C(C)C[C@H](O)[C@@H]3[C@H](OC(=O)[C@@H]3C)[C@@H]12`, the Potency entry was “inactive”. The result for `CCN1C[C@]2(C)CC[C@H](O)[C@]34C1C(C[C@H]23)[C@@]12CC[C@H](CC14)[C@](O)(COC(=O)c1ccc(OC)c(OC)c1)[C@H]2O` (stereo not given in full) reads “inactive”; that for `O=C(c1ccccc1O)c1[nH]c(Cl)c(Cl)c1-n1c(C(=O)c2ccccc2O)cc(Cl)c1Cl`, “inactive”. The result for `CN1C(=O)[C@]23CC4C(C)(C)[C@@]5(C[C@@]41CN2CC[C@@]3(C)O)C(=O)Nc1c5ccc2c1OC=CC(C)(C)O2` (stereo not given in full) reads “inactive”; that for `CC(=O)N[C@H]1CCN2CCC[C@H]12`, “inactive”; that for `CC=C1CN(C=O)[C@H]2C[C@@H]1[C@@H](C(=O)OC)[C@@]13CCOC21Nc1ccccc13` (stereo not given in full), “inactive”. As to `CO[C@@H](/C=C/CC/C=C/C(=O)O)[C@@H](O)[C@H](C)/C=C(\C)[C@@H](O)[C@H](C)C(=O)CCCC1CC(=O)NC(=O)C1`, the Potency entry was “inactive”. The result for `CC[C@@H]1CN2CC[C@@]3(O)C(=Nc4cccc(OC)c43)[C@@H]2C[C@@H]1/C(=C\OC)C(=O)OC` reads “inactive”.

Consider `CCC(=O)CCCCC[C@@H]1NC(=O)[C@H]2CCCCN2C(=O)[C@H]([C@@H](C)CC)NC(=O)[C@H](Cc2cn(OC)c3ccccc23)NC1=O`, for which the Potency entry is “inactive”. The result for `CNCCc1ccccc1` reads “inactive”; that for `c1ccc2c3c([nH]c2c1)CNCC3`, “inactive”. As to `C=C1[C@@H](C)[C@H]2[C@H](Cc3ccccc3)NC(=O)[C@]23OC(=O)/C=C/[C@H](O)CCC[C@@H](C)C/C=C/[C@H]3[C@@H]1O`, the Potency entry was “inactive”. For the compound `CN(C)Cc1c[nH]c2ccccc12`, the Potency entry is “inactive”.

The values are drawn from PubChem BioAssay (NCATS).
